# According to PubChem BioAssay AID778 (Sanford-Burnham Center for Chemical Genomics, 2007):
# In all, about 96,000 compounds went through this assay and about 20,000 (21%) were called active. Not all results are given here. Unmarked numbers belong to inactive results.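 The calls were made as follows: active = CYP2C19 inhibition above a set limit at 5 µM in the primary screen (cut at about 50% in these data); inactive = the rest.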
# Molecular target: Cytochrome P450 2C19 (Homo sapiens) (UniProt P33261)
# Sequence (P33261 whole entry, looked up): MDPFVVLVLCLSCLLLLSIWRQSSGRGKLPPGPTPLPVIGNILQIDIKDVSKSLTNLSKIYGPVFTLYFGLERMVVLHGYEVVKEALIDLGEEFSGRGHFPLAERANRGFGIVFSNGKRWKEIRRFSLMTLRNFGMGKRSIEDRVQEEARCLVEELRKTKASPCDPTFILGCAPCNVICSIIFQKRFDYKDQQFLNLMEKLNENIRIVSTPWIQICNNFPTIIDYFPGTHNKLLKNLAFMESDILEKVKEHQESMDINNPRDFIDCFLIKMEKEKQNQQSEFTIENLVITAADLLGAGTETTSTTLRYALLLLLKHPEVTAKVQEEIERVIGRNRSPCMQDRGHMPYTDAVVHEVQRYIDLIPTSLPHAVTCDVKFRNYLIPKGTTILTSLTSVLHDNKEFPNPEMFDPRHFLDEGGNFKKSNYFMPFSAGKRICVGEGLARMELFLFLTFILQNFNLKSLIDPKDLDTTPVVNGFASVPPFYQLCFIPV
# Test: blockers of cytochrome P450 2C19 activity – biochemical, luminescence, ADME assay, primary screen (AID 778);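 also: plate controls were negative control wells for no effect and 2.5 mM tranylcypromine positive control for full effect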
# Settings: CYP2C19 Supersomes, luciferin-H EGE luminescence, 30 min; at 5 µM; active compounds read high
row,Structure (SMILES),inhibition
1,CCOC(=O)C1C(=O)NC(N2CCN(c3ccccc3)CC2)=NC1c1ccco1 (centres undefined),6.9%
2,CCOC(=O)CCCNC(=O)CN1C(=O)NC(CCc2ccccc2)C1=O (centres undefined),-2.6%
3,COc1ccc(C(=O)/C=C/Nc2ccccn2)cc1,46.4%
4,O=P(O)(CP(=O)(c1ccccc1)c1ccccc1)c1ccccc1,-1.3%
5,CC(C)(C)c1ccc(NC(=O)NCc2ccco2)cc1,2%
6,O=C(CCOc1ccccc1)NCc1ccccc1,57.6% (active)
7,COc1ccc(OC)c(C(c2nnnn2C(C)(C)C)N2CCc3ccccc3C2)c1 (centres undefined),94.8% (active)
8,CC(=O)N1CCN(c2ccc(NCc3ccc(C(C)C)cc3)cc2)CC1,50.5% (active)
9,COC(=O)C1C(=O)NCC1c1ccc(OC)cc1 (centres undefined),13.7%
10,CC(C)CCOc1ccc(C(=O)C[N+]2(C)CCOCC2)cc1,12%
11,COc1ccc(C(=O)OCC(=O)NCC2CCCCC2)cc1S(=O)(=O)N1CCCc2ccccc21,-0.1%
12,CCOc1ccc(NC(=O)CCC(=O)n2nc(C)cc2C)cc1,-8.5%
13,CCCNS(=O)(=O)c1ccc2c(c1)CCCN2C(C)=O,0.6%
14,CC(C)OC(=O)c1cc(NC(=O)C2C3CCC(O3)C2C(=O)O)cc(C(=O)OC(C)C)c1 (centres undefined),77.9% (active)
15,CCCCNC(=O)CSc1nc2ccc(NC(=O)CSc3nnc(COc4ccccc4C)n3C)cc2s1,19.1%
16,COc1cccc(C(=O)Nc2ccc(N3CCCC3)cc2)c1,48.4%
17,Cc1nonc1OCCn1nnnc1N,4%
18,Cc1nc2ccc(NC(=O)C(F)(F)F)cc2o1,19.3%
19,COc1ncnc2sc3c(c12)CCCC3,36.6%
20,COc1ccc(C2CC(c3ccccc3)Nc3ncnn32)cc1 (centres undefined),32.3%
21,CCC(C)(C)n1nnnc1CN1CCN(c2nc3ccc(C)cc3cc2C#N)CC1,0.3%
22,O=C(CSc1ncccn1)NC(=O)NCc1ccccc1,13.9%
23,Cc1ccc(CNC(=O)c2ccccc2CCc2ccccc2)cc1,13.9%
24,CCn1c(SCC(=O)Nc2nccs2)nnc1-c1ccncc1,66.7% (active)
25,CCOC(=O)N1CCC(NC(=O)COc2cc(=O)n(C)c3ccccc23)CC1,-16.3%
26,COc1ccc(N2C(=O)CCC(C(=O)Nc3ccccn3)C2c2ccc(OC)c(OC)c2)cc1 (centres undefined),28.2%
27,CC(=O)c1ccc(Oc2cc(C)nc(-n3nc(C)cc3C)n2)cc1,-5.5%
28,COCC(=O)Nc1ccc(Br)cc1,13%
29,CCOC(=O)c1ccc(N2C(=O)CC(N3CC(C)OC(C)C3)C2=O)cc1 (centres undefined),6.8%
